Compound activity deposited in PubChem BioAssay by several laboratories.
MEKK2wt PB1 HTS: modulators of MEK5 binding to wildtype MEKK2, primary screen, biochemical, multiplex bead flow cytometry, Alexa488-MEK5; Alexa488-MEK5 binding to MEKK2 WT; actives lie on both sides; binding response (% of control), % at 10 µM; 1.1% of 290,000 active; AID 1531, 2009; in the data active means binding response below about 67% or above about 130%
ABCB6 inh MLPCN: ABCB6 transporter inhibitors, primary screen, K562-ABCB6 cells, flow cytometry, MLPCN library; ATP-binding cassette sub-family B member 6 (Homo sapiens), Q9NP58; K562-ABCB6 porphyrin accumulation, 1 h; stronger effect = lower value; fluorescence ratio to DMSO, % at 10 µM; 0.19% of 360,000 active; AID 602162, 2011;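 active means fluorescence ratio to DMSO below 75%, the collection mean minus 3 SD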;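 further: signal is porphyrin accumulated inside mitochondria; 100% equals median channel fluorescence of DMSO control wells; lower ratio means ABCB6 inhibition with less porphyrin fluorescence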
MEKK2 mut-MEK5: MEK5 binding signal on mutant MEKK2 PB1, primary screen, biochemical, multiplex bead flow cytometry, Alexa488-MEK5; AID 1530, 2009; Alexa488-MEK5 binding to MEKK2 mutant; 0.35% of 290,000 active; percent response, % at 10 µM; in the data active means percent response above about 24%, passing the limit was not always enough
CRFBP-R2 agonist: agonists of CRF-BP/CRF-R2 complex, primary screen, cell-based, HEK293, calcium dye fluorescence, uHTS | AID 588473, 2011 | activation, % at 13.2 µM | 0.46% of 350,000 active | calcium dye fluorescence (FLIPR); percent of saturating CRF peptide response | CRF-binding protein / CRF receptor 2 complex (human);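 active means activation of at least 50%, plus an integration ratio under a set limit after plate pattern correction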;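 further: plate controls were neutral control wells without compound for no effect and CRF at EC100 for full effect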
CRFBP-R2 block: antagonists of CRF-BP/CRF-R2 complex, primary screen, cell-based, HEK293, calcium dye fluorescence, uHTS. AID 588475, 2011. inhibition, % at 11.8 µM. 0.59% of 350,000 active. CRF-induced calcium fluorescence;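 active means inhibition of the ligand-induced calcium signal above about 50% at the single tested concentration, limit read from the data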
MEKK3 PB1 HTS: modulators of MEKK3-MEK5 PB1 binding, primary screen, biochemical, wildtype MEKK3, multiplex bead flow cytometry, Alexa488-MEK5 | 1.4% of 290,000 active | AID 1529, 2009 | binding response (% of control), % at 10 µM | bead-based flow cytometry, Alexa488-MEK5 binding to MEKK3; actives lie on both sides; 0 = blocked by unlabeled MEK5, 100 = vehicle | Mitogen-activated protein kinase kinase kinase 3 (Homo sapiens), Q99759;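 active means binding response more than 3 SD above or below the average of its plate-row segment, actives on both sides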;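 further: Alexa488 bead fluorescence after subtracting the streptavidin-only scavenger bead signal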
Target sequence (Q99759 whole entry, looked up): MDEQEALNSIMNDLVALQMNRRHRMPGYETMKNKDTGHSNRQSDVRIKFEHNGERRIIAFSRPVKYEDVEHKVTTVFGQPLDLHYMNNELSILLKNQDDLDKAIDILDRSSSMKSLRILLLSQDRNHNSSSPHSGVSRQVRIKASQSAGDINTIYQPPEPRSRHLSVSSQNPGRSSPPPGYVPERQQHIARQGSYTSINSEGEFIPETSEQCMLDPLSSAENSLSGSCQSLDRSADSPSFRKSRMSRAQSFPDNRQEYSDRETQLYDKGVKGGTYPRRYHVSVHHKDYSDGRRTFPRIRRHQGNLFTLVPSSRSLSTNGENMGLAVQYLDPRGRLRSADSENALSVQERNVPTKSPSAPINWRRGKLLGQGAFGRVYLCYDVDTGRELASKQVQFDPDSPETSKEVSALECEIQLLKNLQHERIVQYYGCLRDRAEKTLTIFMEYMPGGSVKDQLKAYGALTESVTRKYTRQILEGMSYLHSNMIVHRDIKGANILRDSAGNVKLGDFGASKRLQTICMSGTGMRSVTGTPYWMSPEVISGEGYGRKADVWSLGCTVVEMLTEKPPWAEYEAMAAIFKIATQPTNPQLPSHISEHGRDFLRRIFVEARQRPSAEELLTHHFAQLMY
Numbers without * were called inactive; i = inactive; . = no result given; [ ] = dose if it differs, or a comment. Rows were chosen to be rich in hits. Some 2.9% of all compounds tested hit in one or more screens of this group.

SMILES	MEKK2wt PB1 HTS	ABCB6 inh MLPCN	MEKK2 mut-MEK5	CRFBP-R2 agonist	CRFBP-R2 block	MEKK3 PB1 HTS
COc1ccc(S(=O)(=O)N2CCN(C(=O)CCCN3C(=O)NC4(CCCC4)C3=O)CC2)cc1	.	94.0	.	-0.9	55.4*	.
COc1ccc(CNCCC(c2ccc(F)cc2)c2ccc(OC)cc2)cc1 (stereo not drawn)	140.0*	90.0	3.0	2.5	-29.4	100.0
Cc1nn(-c2ccccc2)nc1CNC(=O)C1CC1	108.0	101.0	5.0	-2.1	7.4	102.0
O=C(Oc1c(Br)cc([N+](=O)[O-])cc1Br)c1cccnc1	97.0	103.0	-2.0	21.5	68.4*	98.0
Cc1cc(N2CCCCC2)nc(N)n1	103.0	105.0	-2.0	235.3*	-46.8	104.0
N#Cc1cc(C(=O)c2ccccc2O)cn(-c2nccs2)c1=O	103.0	93.0	2.0	238.8*	-224.2	107.0
CC1CCc2c(sc(NC(=O)COC(=O)c3ccc(O)cc3)c2C#N)C1 (stereo not drawn)	102.0	97.0	0.0	-0.1	-5.6	107.0
Cc1ccc(-c2noc(CN3CCC(C(N)=O)CC3)n2)cc1	.	89.0	.	50.7*	-55.0	.
C=C(C)COc1ccc(-c2[nH]ncc2Oc2ccccc2OC)c(O)c1	118.0	105.0	9.0	-5.4	51.4*	107.0
O=C(CNc1ccccc1)N/N=C/c1ccc([N+](=O)[O-])o1	93.0	101.0	-6.0	-1.3	85.4*	95.0
COc1ccc2c(=O)c(-c3ccc(C)cc3)c(-c3ccccc3)oc2c1	.	103.0	.	4.8	18.9	.
COc1ccc2ccccc2c1C(O)c1nccn1C (stereo not drawn)	88.0	102.0	-4.0	104.0*	-106.7	86.0
C[C@H](NS(=O)(=O)c1ccc2c(c1)OCCCO2)C(=O)N1CCN(c2ccc(F)cc2)CC1	.	99.0	.	-0.8	1.2	.
COc1cccc(CNC(=O)c2c[nH]n3c(=O)c(Cl)c(C)nc23)c1	90.0	98.0	-4.0	-1.0	6.4	92.0
Oc1ccc(-c2onc(C(F)(F)F)c2-c2cscn2)c(O)c1	.	118.0	.	-0.5	21.8	.
CC(C)C(=O)N1CCC(n2nccc2NC(=O)CCc2ccccc2)CC1	95.0	97.0	1.0	1.4	10.3	98.0
COc1ccc(-c2nn(-c3ccccc3)cc2C(=O)NC(=S)N2CCOCC2)cc1OC	.	93.0	.	-1.6	-0.4	.
CC1=NN(c2cccc(C(=O)O)c2)C(=O)/C1=C\C=C\c1ccco1	97.0	87.0	-3.0	-1.2	8.6	102.0
CN(C)S(=O)(=O)c1ccc(NC(=O)C2COc3ccccc3O2)cc1 (stereo not drawn)	95.0	101.0	-3.0	6.3	-33.1	92.0
CCOCCCNC(=O)c1cc2c(-c3ccc(Cl)cc3)nn(C)c2s1	125.0	104.0	7.0	-1.5	6.5	116.0
COc1cc2c(cc1OC)C(c1c(Cl)cccc1Cl)NC(=O)C2 (stereo not drawn)	113.0	100.0	13.0	52.1*	0.0	107.0
COc1ccc(C(CNC(=O)C(=O)NC2CCCC2)N2CCN(C)CC2)cc1 (stereo not drawn)	.	101.0	.	-0.2	-9.0	.
CCOC(=O)C1=C(Cc2ccc(OC)cc2)C(=O)c2ccccc2C1=O	.	513.0	.	61.2*	-92.4	.
CCCCOc1ccc(N2CC(C(=O)NCc3ccco3)CC2=O)cc1 (stereo not drawn)	97.0	91.0	-6.0	-0.9	-8.9	100.0
CC(=O)C1=C(C)NC(=S)NC1c1cc([N+](=O)[O-])ccc1O (stereo not drawn)	95.0	94.0	15.0	-2.7	100.2*	97.0
SMILES	MEKK2wt PB1 HTS	ABCB6 inh MLPCN	MEKK2 mut-MEK5	CRFBP-R2 agonist	CRFBP-R2 block	MEKK3 PB1 HTS
CCn1c(SCC(=O)Nc2ccc3c(c2)OCO3)nnc1C(C)C	98.0	103.0	-6.0	-0.9	7.0	95.0
COc1ccc(Cl)cc1C(=O)NNC(=O)c1ccncc1	107.0	101.0	8.0	-2.0	-6.2	109.0
Cc1ccc(C(=O)N/N=C(/CC(=O)c2cccs2)C(F)(F)F)cc1	87.0	100.0	-1.0	20.1	79.5*	102.0
COC(=O)c1ccc2c(c1)C(C)(C)C(/C=C/c1ccc(O)cc1)=[N+]2C	51.0*[inhibitor]	906.0	-8.0	51.2*	-136.8	72.0
Cc1occc1-c1nnc(SCC(N)=O)n1Cc1ccccc1	85.0	101.0	-4.0	1.9	-7.9	81.0
CC1Sc2ccc(S(=O)(=O)N3CCC(C(=O)Nc4cccc(Cl)c4)CC3)cc2NC1=O (stereo not drawn)	96.0	104.0	-1.0	4.1	-8.3	98.0
Cc1cccc(C(=O)Nc2sc(-c3ccccc3)cc2C(=O)O)c1	96.0	101.0	-12.0	-5.2	57.9*	95.0
CCOc1ccc(NC(=O)/C(C#N)=C\c2ccc(N3CCCC3)c(C)c2)cc1	.	115.0	.	99.4*	-37.2	.
O=c1ccn(CCc2c[nH]c3ccccc23)c2c1CCCC2	90.0	94.0	-6.0	-0.4	4.1	98.0
O=C(CN1C(=O)COc2ccc(S(=O)(=O)N3CCCCCC3)cc21)NCc1ccc(F)cc1	104.0	99.0	-1.0	-2.3	13.4	99.0
O=C(Nc1ccc(Cl)c(Cl)c1)c1ccc(Cn2cc(Cl)cn2)cc1	107.0	105.0	5.0	4.0	-0.7	99.0
CC1=C(c2ccccc2)CCC1=O	99.0	100.0	-2.0	-3.0	3.6	100.0
CCOc1ccc(NS(=O)(=O)c2ccc(C(=O)N3CC(C)OC(C)C3)cc2)cc1 (stereo not drawn)	.	94.0	.	108.4*	-27.5	.
O=C(c1ccc(F)cc1)N1CCN2C(=O)c3ccccc3C12c1ccc(Cl)cc1 (stereo not drawn)	103.0	96.0	0.0	-0.8	-13.9	100.0
Fc1ccc(Nc2nnc(-c3ccncc3)s2)cc1Cl	.	100.0	.	.	.	.
CC1(C)Cc2ccccc2-c2c1c(=O)n(Cc1ccccc1)c1nnnn21	100.0	98.0	2.0	-1.1	61.2*	107.0
CCCN(c1ccc(OCC)cc1)S(=O)(=O)c1ccc2c(c1)NC(=O)CO2	105.0	95.0	3.0	-1.3	14.2	104.0
